Here are results for 15 molecules from the supplement of paper PMC10670038.

Structures are written as SMILES. Counter-ions that a name gives are not always drawn. ± gives the standard deviation of the averaged measurements. Over roughly 2,000 compounds, “relative cell viability vs DMSO, compound alone” has its median near 1.1; the lowest 2% begin near 0.29. The sample as a whole holds a higher share of the lowest values than the screen did.

For this experiment, the system named is TE10. Description: relative cell viability vs DMSO, compound alone (fraction); TE10 is an esophageal squamous carcinoma line; higher = less cytotoxic. The conditions noted are these: 2 µM; 48 h. How it is done:
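TE10 ESCC cells (1,000/well, 384-well plates) were treated with Selleck bioactive library compounds at 2 uM alone for 48 h. Viability was read by CellTiter-Glo and expressed relative to DMSO wells. Two technical replicates (A, B).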
For the molecule `C[C@H]1CCC/C=C/[C@@H]2C[C@H](O)C[C@H]2[C@H](O)/C=C/C(=O)O1` [Brefeldin A], the relative cell viability turned out to be 0.2497 ± 0.0017.
The figure for `Cc1sc2c(c1C)C(c1ccc(Cl)cc1)=NC(CC(N)=O)c1nnc(C)n1-2` (stereo not given) is 0.954 ± 0.053; for `Cc1cc(C(C#N)c2ccc(Cl)cc2)c(Cl)cc1NC(=O)c1cc(I)cc(I)c1O` (stereo not given) [Closantel] it is 1.12 ± 0.019; for `Cc1c(Cl)c(OCC(=O)N2CCN(C)CC2)nc2sc(C(=O)NC3CC3)c(N)c12` it is 1.04 ± 0.019.
To `CN1C2CC(O)CC1C1OC12` (stereo not given) [Scopine] belongs 0.808 ± 0.14.
To `O=C(O)CCCc1ccc(N(CCCl)CCCl)cc1` [Chloroambucil] belongs 1.14 ± 0.012; to `C=CC[C@]1(O)CC[C@H]2[C@@H]3CCC4=CC(=O)CCC4=C3C=C[C@@]21C` [Altrenogest], 1.115 ± 0.0019; to `Cc1c(N)nc(C(CC(N)=O)NCC(N)C(N)=O)nc1C(=O)NC(C(=O)NC(C)C(O)C(C)C(=O)NC(C(=O)NCCc1nc(-c2nc(C(=O)NCCC[S+](C)C)cs2)cs1)C(C)O)C(O[C@@H]1O[C@@H](CO)[C@@H](O)[C@H](O)[C@@H]1O[C@H]1O[C@H](CO)[C@@H](O)[C@H](OC(N)=O)[C@@H]1O)c1cnc[nH]1` (stereo not given in full) [Bleomycin Sulfate], 0.856 ± 0.038.
`C[C@@H]1CC[C@@]2(OC1)O[C@H]1C[C@H]3[C@@H]4CC=C5C[C@@H](O[C@@H]6O[C@H](CO)[C@@H](O[C@@H]7O[C@@H](C)[C@H](O)[C@@H](O)[C@H]7O)[C@H](O)[C@H]6O[C@@H]6O[C@@H](C)[C@H](O)[C@@H](O)[C@H]6O)CC[C@]5(C)[C@H]4CC[C@]3(C)[C@H]1[C@@H]2C` [Dioscin]: the relative cell viability was found to be 0.189 ± 0.051.
`CC1=C(O)C(=O)C=C2C1=CC=C1[C@@]2(C)CC[C@@]2(C)[C@@H]3C[C@](C)(C(=O)O)CC[C@]3(C)CC[C@]12C` [Celastrol] had a relative cell viability of 0.306 ± 0.0087.
To `O=[N+]([O-])C=Cc1ccc2c(c1)OCO2` [MNS (3,4-Methylenedioxy-β-nitrostyrene, MDBN)] belongs 0.742 ± 0.054; to `CC(C)=CCC[C@]1(C)C=Cc2c(O)c3c(c(CC=C(C)C)c2O1)O[C@]12C(=C[C@@H]4C[C@H]1C(C)(C)O[C@@]2(C/C=C(/C)C(=O)O)C4=O)C3=O` [Gambogic Acid], 0.0673 ± 0.0049; to `Cc1sc2c(c1C)C(c1ccc(Cl)cc1)=N[C@@H](CC(=O)OC(C)(C)C)c1nnc(C)n1-2`, 0.9008 ± 0.0079.
`O=C1CCC[C@@H]2[C@H]3CCCN4CCC[C@@H](CN12)[C@@H]34` [(+)-Matrine] yielded a relative cell viability of 1.1 ± 0.059.
With `O=S(=O)(F)Cc1ccccc1`, the relative cell viability worked out at 0.978 ± 0.021.
